From the supplement of paper PMC7156485
A number with no mark means an inactive call.

These compounds were tested on HCC1569 (assay: H1.0 immunofluorescence intensity relative to DMSO (% of DMSO); higher = stronger H1.0 induction, active = 140 or more). Settings: concentration: 10 µM; 24 h.
Summary of the method: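 After 24 h at 37 °C with compounds at 10 µM, in triplicate, HCC1569 and TDF cells were fixed with 3.7% formaldehyde. Immunostaining used a rabbit anti-H1.0 antibody and an AlexaFluor 647 secondary, with DAPI, and six fields per well were imaged at ×10. H1.0 nuclear intensity or cell number is presented as percent of the plate control, from the median of replicates, with HCC1569 values smoothed for positional effects.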
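Note: TDF is a line of transformed human dermal fibroblasts of mesenchymal origin.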

**Q.** Which H1.0 immunofluorescence intensity does the source give for CCCCCC=CCC=CCC=CC=CC1CCCC(=O)O1 (racemic) here?
**A.** Its H1.0 immunofluorescence intensity is 103.

**Q.** Cn1c(-c2ccc3c(c2)OCO3)cc(=O)c2ccccc21 [Graveoline] was tested. Which H1.0 immunofluorescence intensity did it give?
**A.** The H1.0 immunofluorescence intensity was 96.9.

**Q.** Which H1.0 immunofluorescence intensity does the source give for CCc1nn(CCCN2CCN(c3cccc(Cl)c3)CC2)c(=O)n1CCOc1ccccc1 here?
**A.** Its H1.0 immunofluorescence intensity is 122.

**Q.** O[C@@H]1[C@@H](O)[C@H](OC/C=C/c2ccccc2)O[C@H](CO[C@@H]2OC[C@H](O)[C@H](O)[C@H]2O)[C@H]1O was tested. Which H1.0 immunofluorescence intensity did it give?
**A.** Its H1.0 immunofluorescence intensity is 90.3.

**Q.** Cc1ccc(S(=O)(=O)NC(=O)NN2CCCCCC2)cc1 [Tolazamide] was tested. Which H1.0 immunofluorescence intensity did it give?
**A.** Its H1.0 immunofluorescence intensity is 102.

**Q.** Cc1c(C)c2c(c(C)c1OC(=O)CCC(=O)O)CCC(C)(CCCC(C)CCCC(C)CCCC(C)C)O2 (stereo not drawn) [Tocopherol succinate] was tested. Which H1.0 immunofluorescence intensity did it give?
**A.** The H1.0 immunofluorescence intensity was 102.

**Q.** With CCCCCCC=CCCCCCCCCC(=O)O [10(E)-Heptadecenoic acid] as the compound, how does the H1.0 immunofluorescence intensity read?
**A.** The H1.0 immunofluorescence intensity was 98.8.

**Q.** How did the H1.0 immunofluorescence intensity turn out when COc1ccc(-c2nn3c(-c4ccccn4)nnc3s2)cc1OC was run?
**A.** Its H1.0 immunofluorescence intensity is 111.

**Q.** With CCCCCCCCCC(=O)O [Decanoic acid] as the compound, how does the H1.0 immunofluorescence intensity read?
**A.** Its H1.0 immunofluorescence intensity is 103.

**Q.** Cc1cnc(Nc2ccc(N3CCN(C)CC3)cc2)nc1Nc1cccc(S(=O)(=O)NC(C)(C)C)c1 was tested. Which H1.0 immunofluorescence intensity did it give?
**A.** Its H1.0 immunofluorescence intensity is 174 (active).

**Q.** CCCC(CCC)C(=O)O [Valproic acid] was tested. Which H1.0 immunofluorescence intensity did it give?
**A.** The H1.0 immunofluorescence intensity was 105.

**Q.** How did the H1.0 immunofluorescence intensity turn out when CN(C)CCC(c1ccc(Br)cc1)c1ccccn1.O=C(O)C=CC(=O)O (single isomer, unassigned; (+)) [(+)-Brompheniramine maleate] was run?
**A.** The H1.0 immunofluorescence intensity was 102.

**Q.** For C=CC1CN2CCC1CC2C(O)c1ccnc2ccc(OC)cc12.Cl.O (stereo not drawn), which H1.0 immunofluorescence intensity is on record?
**A.** Its H1.0 immunofluorescence intensity is 95.
